In all, about 410,000 compounds went through this assay and about 310 (0.076%) were called active. Roughly 2% stayed inconclusive and do not appear here. Calls follow the shape of the dose curve; as a rule, active = well fitted activation curve with a large enough effect; inconclusive = small, poorly fitted or top-dose-only effect, or another doubt; inactive = no such curve, though single readings can be large or run the other way. Only a selection was taken, and actives are over-represented in it overall.
What follows are molecules tested against Parathyroid hormone/parathyroid hormone-related peptide receptor (Homo sapiens) (UniProt Q03431) (assay: qHTS for PTHR1 Agonists: Primary Screen). Details: HEK293 GP2 PTHR1 cells, GloSensor cAMP luminescence, 1 h; series mostly up to 115 µM.
How it was run: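 HEK-293-derived GP2 cells expressing PTHR1 and a GloSensor cAMP reporter, 3,000/well, plated overnight, given luciferin plus IBMX (each 0.5 mM as added) for 1 h at 37 °C, then compound for 1 h at 37 °C. Luminescence was read after 15 min at room temperature.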
Also: nearly all actives have a fitted effect of over 55% in size.
Potency is read from the fitted curve at half-maximal effect.

Parathyroid hormone/parathyroid hormone-related peptide receptor (Homo sapiens), sequence (Q03431 whole entry, looked up): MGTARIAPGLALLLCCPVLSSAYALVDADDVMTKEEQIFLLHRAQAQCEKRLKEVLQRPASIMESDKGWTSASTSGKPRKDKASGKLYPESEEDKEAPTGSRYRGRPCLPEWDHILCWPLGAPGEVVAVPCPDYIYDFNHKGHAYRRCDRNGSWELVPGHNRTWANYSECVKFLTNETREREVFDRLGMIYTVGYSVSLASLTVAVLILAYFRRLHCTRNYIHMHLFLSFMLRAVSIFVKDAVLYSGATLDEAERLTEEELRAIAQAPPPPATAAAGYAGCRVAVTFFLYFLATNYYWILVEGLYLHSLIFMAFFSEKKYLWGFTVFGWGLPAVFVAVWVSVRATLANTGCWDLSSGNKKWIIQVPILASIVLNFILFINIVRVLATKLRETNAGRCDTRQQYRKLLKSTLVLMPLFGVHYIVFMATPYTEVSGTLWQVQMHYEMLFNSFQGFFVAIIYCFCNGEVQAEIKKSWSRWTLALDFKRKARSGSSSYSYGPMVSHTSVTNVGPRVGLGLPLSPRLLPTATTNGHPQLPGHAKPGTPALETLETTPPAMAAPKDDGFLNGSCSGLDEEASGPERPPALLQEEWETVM

Potency, inactive:
COC(=O)c1c(NC(=O)c2cc(=O)c3c(C)cc(C)cc3o2)sc2c1CCCC2
CCN(CC)c1ccc(NC(=O)Cn2nc3c(cc2=O)CCCC3)c(C)c1
COc1ccc(CNc2nc(-c3ccc(Cl)cc3)nn2C(=O)c2ccccc2)cc1
COc1ccc(Cn2cc(C(=O)c3ccc(C)cc3)c(=O)c3cc(OC)c(OC)cc32)cc1
Cc1ccc(C)c(NC(=O)CSC2=Nc3ccccc3N=C(c3ccc(F)cc3)C2)c1
CCc1cccc(C)c1NS(=O)(=O)c1ccc(-c2cc(C)no2)s1
Cc1oc2ccc(O)c(CN3CCCCC3)c2c1C(=O)Nc1cccc(C(F)(F)F)c1
CCOCCCNC(=O)c1cn(CC)c2ccc(S(=O)(=O)N3CCc4ccccc4C3)cc2c1=O
CCC1=Nc2cc(C(=O)NCCCOC(C)C)ccc2Sc2ccc(C)cc21
COC(=O)c1ccccc1NC(=O)c1ccc(COc2ccccc2Cl)o1
CCC(=O)N1CCc2cc(CNC(=O)Nc3ccccc3Cl)ccc21
COc1ccc(NC(=O)Cn2c(=O)cc(C)c3c(C)nn(-c4cccc(Cl)c4C)c32)cc1OC
COC(=O)c1ccc(NC(=O)CCc2c(C)nc3c(c(C)nn3-c3ccc(C)cc3)c2C)cc1
Cc1ccc(-c2nc3cccc(C)n3c2Nc2ccc3c(c2)OCCO3)cc1
CCOc1ccc(OCC)c(NS(=O)(=O)c2ccc3[nH]c(=O)ccc3c2)c1
COc1ccc(Cn2ccnc2SCC(=O)Nc2ccc3c(c2)OCO3)cc1
COc1cccc(CNC(=O)C2CCC(CNS(=O)(=O)c3cccs3)CC2)c1 (centres undefined)
COc1ccc(OC)c(NC(=O)CN2CCCN(Cc3cc(C)ccc3C)S2(=O)=O)c1
CCN(C(=O)Cn1c(=O)nc(-c2ccccc2)c2cc(Cl)ccc21)c1cccc(C)c1
COc1ccccc1CN1CCC(CNC(=O)c2cnn(-c3cccc(Cl)c3)c2C2CCN(C(=O)OC(C)(C)C)CC2)CC1
Cc1c(NC(=O)c2cc(=O)c3ccccc3o2)c(=O)n(-c2ccccc2)n1C
COc1ccc(OC)c(-n2nnc(-c3nc(-c4cc(OC)c(OC)c(OC)c4)no3)c2C)c1
COc1ccc(CCNc2nc3c(-c4cccc(F)c4)nnn3c3ccccc23)cc1OC

Potency, active:
CC(C)CN(Cc1c(O)ccc2c(=O)c(-c3ccccc3)coc12)CC(C)C 35.5 µM

— PubChem BioAssay AID743266 (National Center for Advancing Translational Sciences (NCATS), 2014)
